Most compounds without a hit are left out; they make up all but 2.1% or so of the library.
Nox1 inhibitor: inhibitors of human NADPH oxidase 1 (Nox1) | 16,000 tested, 0.81% active | AID 1792 | HT29 cells, luminol chemiluminescence ROS | Q9Y5S8 | inhibition, % at 6.7 µM
Target sequence (Q9Y5S8 whole entry, looked up): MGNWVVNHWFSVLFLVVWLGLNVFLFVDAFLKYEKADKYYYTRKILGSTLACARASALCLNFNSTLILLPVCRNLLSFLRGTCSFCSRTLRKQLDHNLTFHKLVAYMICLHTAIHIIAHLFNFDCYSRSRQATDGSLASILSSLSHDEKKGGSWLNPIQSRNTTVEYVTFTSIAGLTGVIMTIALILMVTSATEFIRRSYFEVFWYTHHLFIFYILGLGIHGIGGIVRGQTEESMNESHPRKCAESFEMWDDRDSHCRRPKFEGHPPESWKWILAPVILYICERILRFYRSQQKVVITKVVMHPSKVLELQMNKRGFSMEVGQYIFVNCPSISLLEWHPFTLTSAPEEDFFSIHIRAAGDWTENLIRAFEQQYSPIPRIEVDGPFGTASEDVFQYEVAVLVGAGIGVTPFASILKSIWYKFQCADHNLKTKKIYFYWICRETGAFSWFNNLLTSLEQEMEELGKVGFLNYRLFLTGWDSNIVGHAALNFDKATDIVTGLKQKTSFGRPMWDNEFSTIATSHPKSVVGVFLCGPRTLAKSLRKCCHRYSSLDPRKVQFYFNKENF
NOTCH agonist: activates NOTCH signaling in reporter cells | activation, % at 2.5 µM | AID 434982 | 15,000 tested, 0.4% active | NOTCH signaling luciferase reporter cells, luminescence; in the data active means activation above about 2.2%
Luminol counter: counter-screen for Nox1 inhibitors: inhibitors of luminol chemiluminescence; 16,000 tested, 0.4% active; inhibition, % at 6.7 µM; HRP/luminol/H2O2 chemiluminescence counterscreen; further: reference of the scale not given here
PME-1 Maybr inh: PME-1 (human) inhibition, Maybridge primary screen | inhibition, % at 9 µM | Q9Y570 | recombinant PME-1, FP-Rh probe fluorescence polarization | 16,000 tested, 0.5% active | AID 2291; in the data active means inhibition above about 30%
Of the large screens only hits and unclear results are named; the others gave an inactive call. Unless noted, no stated cut-off is given here; in the data, active means inhibition above about 75%; inactive means the rest.

Cc1nnsc1-c1onc(C)c1-c1nc(-c2ccc([N+](=O)[O-])o2)no1	none
CC(=O)c1ccc(NCN2C(=O)/C(=C\N(C)C)NC2=S)cc1	Nox1 inhibitor 100
COC(=O)CC(CC(=O)OC)(c1cc(C)c(O)c(C)c1)c1cc(C)c(O)c(C)c1	Luminol counter 77
O=C(NNc1cccc(Cl)c1)C1CCCCC1	none (no result: NOTCH agonist)
FC(F)(F)c1ccc2c(c1)Nc1ccccc1S2	Nox1 inhibitor 102 (no result: NOTCH agonist)
CC(=O)c1ccc(Cl)c(NC(=O)NS(=O)(=O)c2ccc(C)cc2)c1	none
Cn1c(-c2ccccn2)n[nH]c1=S	Luminol counter 96
COc1ccc(Nc2nc(NC(=O)Nc3ccc(Cl)cc3)n[nH]2)cc1	Nox1 inhibitor 96
Cc1ccc(S(=O)(=O)C[C@H]2O[C@@H](n3cc(I)c(=O)[nH]c3=O)C[C@@H]2O)cc1	none
O=C(O)/C(=N/Nc1ccccc1O)c1ccccc1	Nox1 inhibitor 83
COc1ccccc1N1CCN(C(=O)C(C)N2CCCc3cc(C)ccc32)CC1 (stereo not given)	PME-1 Maybr inh 71
N/C(=N\OC(=O)Nc1cccc(C(F)(F)F)c1)C1CSCCS1 (stereo not given)	none
CC(=O)OC1C[C@H](n2cc(C)c(=O)[nH]c2=O)O[C@@H]1COS(=O)(=O)c1ccc(C)cc1 (stereo not given in full)	NOTCH agonist 3.0
CC(Oc1ccc(Cl)cc1Cl)C(=O)O/N=C(\N)CS(=O)(=O)c1ccc(Cl)cc1 (stereo not given)	none
O=C1C=C(I)C(=O)C=C1I	Nox1 inhibitor 86
Cc1nn(C(=O)c2cc(C)n(-c3ccccc3)n2)c(C)c1Br	PME-1 Maybr inh 41
COC(=O)C1=C(C)Nc2[nH]ncc2C1c1ccccc1 (stereo not given)	PME-1 Maybr inh 43
CCOC(=O)C1CCN(C(=O)Nc2c(-c3ccccc3)noc2C)CC1	NOTCH agonist 2.7
O=C(CN1C(=O)c2ccccc2C1=O)NCc1ccc(N2CCOCC2)cc1	none
COc1ccc(C(=O)CSc2n[nH]c(=O)n2Cc2ccco2)cc1	NOTCH agonist 2.2
O=[N+]([O-])c1cc(C(F)(F)F)ccc1Oc1ccc(-c2nnco2)cc1	Nox1 inhibitor 77
Cc1nn(-c2ccccc2)c(C)c1C(=O)Oc1ccccc1	none
Cc1onc(-c2ccccc2)c1NC(=O)N1CCN(C2c3ccccc3-c3ccccc32)CC1	none
CC(=O)c1ccc(Sc2cccc(C(F)(F)F)c2)c([N+](=O)[O-])c1	PME-1 Maybr inh 32
S=c1[nH]nc(Cc2n[nH]c(=S)n2-c2ccccc2)n1-c1ccccc1	Luminol counter 95
CCOc1ccc(/C=C(\C#N)C(=O)N2CCCC2)cc1	none
CCCOc1ccc(NC(C)=O)cc1	NOTCH agonist 5.0
O=c1c2ccccc2c(=O)n2n1CC=CC2	none
Cc1cc(C)cc(NC(=O)Nc2ccc(N3CCCCC3)cc2)c1	Nox1 inhibitor 85
CSC(=CC(=O)c1ccncc1)SC	NOTCH agonist 3.5
O=C(NNc1ccc(-c2csnn2)cc1)c1ccc(Cl)cc1	Luminol counter 75
NC(=O)c1cccc2cccc(Br)c12	none
CN(C)C=NC(=O)/C(C#N)=C/N(C)C	none
Cc1nn(C)c(C)c1Nc1n[nH]c(N)n1	Nox1 inhibitor 77
O=c1[nH]c2ccccc2c(=O)n1CCSc1nc2ccccc2o1	none
CCCCOC(=O)c1ccc(OS(=O)(=O)c2ccc(Cl)cc2)cc1	none
O=C(CSCCOc1ccccc1)Nc1ccc(Cl)cc1Cl	none
OC(CNCCNc1nccc(C(F)(F)F)n1)CSc1ccc(F)cc1 (stereo not given)	none
COC(=O)c1sccc1-c1ccc(CN2CCCc3cc(OC)ccc32)o1	Nox1 inhibitor 94
S=C(NNc1nccc(-c2cccnc2)n1)Nc1ccccc1	Nox1 inhibitor 86
Cc1cc(C(=O)NNC(=O)Nc2ccc(Cl)cc2)no1	none
CC(=O)Nc1cccc(OCCOc2cccc(NC(C)=O)c2)c1	none
S=C(Nc1ccc(Cl)cc1)Nc1ccc(-c2csnn2)cc1	none
CSC(=NS(=O)(=O)c1cc(OCC(F)(F)F)ccc1OCC(F)(F)F)SC	none
Cc1ccccc1/C(N)=N/OC(=O)c1ccc(C(C)(C)C)s1	none
Nc1cc(-c2cccc(Cl)c2)nn1-c1ccc(S(N)(=O)=O)cc1	none
O=c1c(=NO)c(=O)c2ccccc12	NOTCH agonist 2.3
Cc1nn(C)c(C)c1NC(=O)/C(C#N)=C\N(C)C	none
O=c1c(Cl)c2oc3ccccc3nc-2c2ccccc12	Nox1 inhibitor 90
O=[N+]([O-])c1ccccc1-c1nnc(-c2ccc(Cl)c(Cl)c2)o1	none
O=C1c2ccccc2C(=O)N1CNc1ccc(N2CCOCC2)cc1	Nox1 inhibitor 98
CCC(=O)Nc1nc(NC(=O)CC)nc(-c2ccccc2Oc2ccc(Cl)cc2Cl)n1	none
O=[N+]([O-])c1cc(C(F)(F)F)ccc1Oc1ccc2nonc2c1	none
Cn1c(-c2ccco2)n[nH]c1=S	none
COc1cc(OC)c(-c2ccccc2)nn1	none
CCOC(=O)C(Cc1ccccn1)(C(=O)OCC)c1ccccc1	none
S=c1[nH]nc(CSc2nc(-c3ccccc3)cn2-c2ccccc2)n1-c1ccccc1	none
CSC(=CC(=O)c1ccc(Cl)cc1)SC	none
CSc1ncccc1C(=O)N(C)C	none
Cc1cc(C(=O)NNC(=O)CSCc2cccc3ccccc23)no1	NOTCH agonist 2.8
COCCOc1ccc(N=Cc2ccccc2O)cc1C(=O)O	NOTCH agonist 3.1
N/C(=N/OC(=O)Nc1cccc(C(F)(F)F)c1)C1COc2ccccc2O1 (stereo not given)	NOTCH agonist 2.4
ON/C=N/c1nnc(C(F)(F)F)s1	Nox1 inhibitor 80
O=C(CSc1n[nH]c(=O)n1Cc1ccco1)Nc1ccccc1	none (no result: NOTCH agonist)
